Source: PubChem
CD11b adhes enh – CD11b/CD18-fibrinogen binding enhancement; AID 1499; 93,000 tested, 0.07% active; K562 CD11b/CD18 adhesion to fibrinogen, ATPlite luminescence; activation, % at 10 µM;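 active means 10 µM primary screen giving 50% or more activity, confirmed by 40% or more on retest at that dose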
Target sequence (P05107 whole entry, looked up, other chains not shown): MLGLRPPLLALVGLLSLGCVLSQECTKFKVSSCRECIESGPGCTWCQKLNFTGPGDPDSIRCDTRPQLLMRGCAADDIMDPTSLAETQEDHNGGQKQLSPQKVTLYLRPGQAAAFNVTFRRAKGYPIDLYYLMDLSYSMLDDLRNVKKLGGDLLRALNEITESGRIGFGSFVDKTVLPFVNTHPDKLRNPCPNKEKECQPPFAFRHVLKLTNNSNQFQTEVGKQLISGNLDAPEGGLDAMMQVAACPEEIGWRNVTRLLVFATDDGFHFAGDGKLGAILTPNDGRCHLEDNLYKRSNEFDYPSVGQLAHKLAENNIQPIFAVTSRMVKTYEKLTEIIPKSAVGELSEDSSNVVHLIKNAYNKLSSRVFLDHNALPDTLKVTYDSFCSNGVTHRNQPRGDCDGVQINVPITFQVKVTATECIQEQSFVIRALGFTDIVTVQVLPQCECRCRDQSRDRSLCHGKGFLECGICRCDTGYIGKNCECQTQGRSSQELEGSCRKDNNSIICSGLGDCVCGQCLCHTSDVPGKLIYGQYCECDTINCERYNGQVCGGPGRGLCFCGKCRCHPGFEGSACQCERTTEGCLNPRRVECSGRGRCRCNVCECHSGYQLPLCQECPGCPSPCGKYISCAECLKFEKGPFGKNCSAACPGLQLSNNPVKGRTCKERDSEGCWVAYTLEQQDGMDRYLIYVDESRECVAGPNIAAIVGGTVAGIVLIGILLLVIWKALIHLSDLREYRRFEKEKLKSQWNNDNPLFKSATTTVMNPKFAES
MRP-1 activ – activators of MRP-1; H69AR cells + doxorubicin, viability rescue, CellTiter-Glo; viability increase, % at 10 µM; 140,000 tested, 0.61% active;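 active means viability gain under doxorubicin at or above a set limit, the compound median plus 3 SD, cut at about 4.7% in these data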;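 further: MRP-1 overexpressing cells given doxorubicin 25 µM after compound pretreatment; 18-22 h compound pretreatment then 72 h with doxorubicin before readout; 0% = doxorubicin-only wells and 100% = vehicle-treated cells without doxorubicin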
FAK blocker – FAK (human) kinase inhibition; biochemical FAK kinase activity assay; inhibition, %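 (tested at 7 µM)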; 97,000 tested, 0.84% active; in the data active means inhibition above about 19%;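 further: 0% = DMSO and 100% = reference compound high control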
Phagocytosis inh – inhibitors of macrophage phagocytosis; J774A.1 macrophage IgG-bead phagocytosis, imaging; 110,000 tested, 0.07% active; inhibition, % at 5 µM;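 active means inhibition above the mean of the plate negative controls plus 5 SD, cut at about 13% in these data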;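 further: phagocytic index as fraction of beads internalized from green versus red external bead signal; plate controls were DMSO negative control for no effect and cytochalasin-D positive control for full effect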
CD11b adhes inh – inhibitors of human CD11b/CD18 binding to fibrinogen; P05107+P11215; K562 CD11b/CD18 adhesion to fibrinogen, ATPlite luminescence; Mn2+ added to activate the integrin; inhibition, % at 10 µM; 93,000 tested, 0.54% active; AID 1497;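 active means primary inhibition of 50% or more at 10 µM, then 40% or more on retest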
MRP reversal – reverses drug resistance mediated by MRP; H69AR cells + 2 uM doxorubicin, CellTiter-Glo, 72 h; differential viability (reversal), % at 10 µM; 85,000 tested, 0.04% active; AID 602;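 active means viability drop by adding the cancer drug above about 55%, with treated viability meeting a 40% cutoff, limit read from the data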;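 further: viability without doxorubicin minus viability with 2 µM doxorubicin for each compound; larger differential means the compound sensitizes cells more to doxorubicin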
An asterisk follows results filed as active. Only some compounds are listed: those with a hit (about 1.5% of all), similar ones and a draw of the others.

For COc1cccc(CNC(=O)C2CCN(S(=O)(=O)c3cccs3)CC2)c1 the results were CD11b adhes enh -2, MRP-1 activ -1, FAK blocker -2, CD11b adhes inh -5 and MRP reversal 5.
For O=C(c1ccccc1)N1CCN(c2ncnc3sc4c(c23)CCC4)CC1 the results were CD11b adhes enh -10, MRP-1 activ -1, FAK blocker -1, Phagocytosis inh 0, CD11b adhes inh 51* and MRP reversal -19.
For O=C(Cn1c(=O)oc2cc(S(=O)(=O)N3CCCCCC3)ccc21)NC1CCCCC1 the results were CD11b adhes enh 3, MRP-1 activ -3, Phagocytosis inh 0, CD11b adhes inh 34 and MRP reversal 11.
`O=C(CSc1nnc(CNC(=O)C23CC4CC(CC(C4)C2)C3)n1-c1ccccc1)Nc1ccccc1` gave CD11b adhes enh 4, MRP-1 activ -1, Phagocytosis inh -16 and CD11b adhes inh -12.
Cc1ccc[n+](-c2[nH]c(=O)sc2/C=N/NC(=O)c2ccccc2[O-])c1 was read as CD11b adhes enh -3, MRP-1 activ -2, Phagocytosis inh -6 and CD11b adhes inh 8.
`CCn1c(SCC(=O)c2ccc3c(c2)Cc2ccccc2-3)nnc1-c1ccc(N)cc1` gave CD11b adhes enh 92*, MRP-1 activ -4, FAK blocker 0, Phagocytosis inh 6 and CD11b adhes inh 1.
`CC1=NOC(=O)/C1=C/c1ccc(-c2ccc(Cl)cc2)o1` gave CD11b adhes enh -6, MRP-1 activ -1, FAK blocker -5, Phagocytosis inh -1, CD11b adhes inh 94* and MRP reversal 1.
`COC(=O)Cc1ccc(NC(=O)c2ccc(C(C)(C)C)cc2)cc1` gave CD11b adhes enh -8, MRP-1 activ 1, FAK blocker 0, Phagocytosis inh -1, CD11b adhes inh 59* and MRP reversal 3.
c1ccc(CNc2ccc3c(c2)ncn3C2CCCCC2)nc1 was read as CD11b adhes enh -3, MRP-1 activ -2, FAK blocker 4, Phagocytosis inh 0, CD11b adhes inh -6 and MRP reversal 7.
`CC(C)[C@H](NC(=O)c1ccccc1)C(=O)OCC(=O)/C=C1/N(C)c2ccccc2C1(C)C` gave MRP-1 activ 4.8* and Phagocytosis inh 3.
O=C1CC(N2CCN(C3CCc4ccccc4C3)CC2)C(=O)N1c1ccccc1 (centres undefined) was read as FAK blocker -8 and MRP reversal -14.
Screening CN1CCCCc2c1[nH]c1ccccc1c2=O returned CD11b adhes enh 3, MRP-1 activ -4, FAK blocker 0, Phagocytosis inh -5, CD11b adhes inh 11 and MRP reversal 0.
For Cc1ccc(N=C2SC(C(=O)Nc3ccc(OC(F)(F)F)cc3)C(N)=C2C(=O)Nc2c(C)cc(C)cc2C)cc1 (centres undefined) the results were CD11b adhes enh 24, MRP-1 activ -6, Phagocytosis inh 1 and CD11b adhes inh 9.
Screening Cc1cccc2cc(COC(=O)C3CCCCC3)c(=O)[nH]c12 returned CD11b adhes enh 0, MRP-1 activ 0, FAK blocker 2, Phagocytosis inh 0, CD11b adhes inh -6 and MRP reversal -15.
`Cc1cc(C(=O)CSc2nnc(-c3ccco3)o2)c(C)n1-c1ccc2c(c1)OCCO2` gave CD11b adhes enh 4, MRP-1 activ -2, FAK blocker 0, Phagocytosis inh 0, CD11b adhes inh 87* and MRP reversal -3.
Screening O=C(NCC1CCCO1)C(=Cc1cccc([N+](=O)[O-])c1)C(=O)NCC1CCCO1 (centres undefined) returned MRP-1 activ -5 and Phagocytosis inh 0.
For Cc1noc(/C=C/N(C)C)c1S(=O)(=O)N1CCCC(C(=O)NCc2ccccc2Cl)C1 (centres undefined) the results were CD11b adhes enh 2, MRP-1 activ 7.6*, FAK blocker 0, Phagocytosis inh -1, CD11b adhes inh 0 and MRP reversal 8.
Screening CCc1ccc2[nH]c(=O)c(CN(Cc3ccco3)S(=O)(=O)c3ccc4c(c3)OCCO4)cc2c1 returned CD11b adhes enh -1, MRP-1 activ -4, FAK blocker -9, Phagocytosis inh -1, CD11b adhes inh -4 and MRP reversal -4.
Cc1cc(C)cc(OCC(=O)NNC(=O)CCC(=O)NCc2ccccc2)c1 was read as MRP-1 activ 1 and FAK blocker 1.
Screening CCOCC(=O)Nc1nnc(COc2ccc(Cl)cc2)s1 returned CD11b adhes enh 0, MRP-1 activ 4, FAK blocker 0, Phagocytosis inh 3 and CD11b adhes inh 3.
Screening CCOc1ccc(-n2c(-c3ccccc3)c[n+]3c2CCCCC3)cc1 returned CD11b adhes enh -4, MRP-1 activ -2, Phagocytosis inh -3 and CD11b adhes inh 80*.
Screening CCn1ncc(Br)c1C(=O)Nc1ccccc1C(=O)OC returned FAK blocker 53* and MRP reversal -6.
For CCSc1nc(-c2ccccc2)c(C#N)c(=O)[nH]1 the results were CD11b adhes enh -1, MRP-1 activ 0, FAK blocker -1, Phagocytosis inh 1, CD11b adhes inh -3 and MRP reversal 21.
Screening Cc1ccc(C(=O)Oc2cc(C)n(C)c(=O)c2)cc1 returned CD11b adhes enh 4, MRP-1 activ -2, FAK blocker 1 and CD11b adhes inh -7.
COc1ccc(NC2=Nc3ccccc3N3C2=Nc2c(c(C)nn2-c2ccc(C)cc2)C3c2cccnc2)cc1 (centres undefined) was read as CD11b adhes enh 32, MRP-1 activ 8.8*, FAK blocker -2, Phagocytosis inh 0, CD11b adhes inh 7 and MRP reversal 3.
Screening O=C(NCCCN1CCOCC1)C(C(=O)c1ccccc1)n1ccccc1=O (centres undefined) returned CD11b adhes enh 2, MRP-1 activ 0, FAK blocker 0, Phagocytosis inh 0, CD11b adhes inh 21 and MRP reversal -22.
Screening N#CC1=C(N)NC(SCc2ccc(F)cc2)=C(C#N)C12CCCCC2 returned CD11b adhes enh -6, MRP-1 activ -2, FAK blocker -2, Phagocytosis inh 0, CD11b adhes inh 77* and MRP reversal -50.
`Cc1occc1C(=O)NNC(=O)Nc1ccc(Cl)c(Cl)c1` gave CD11b adhes enh -1, MRP-1 activ 4.9* and CD11b adhes inh 26.
Screening Cc1cc(C(=O)CSc2nc3ccc(Cl)cc3[nH]2)c(C)n1CC1CCCO1 (centres undefined) returned CD11b adhes enh -6, MRP-1 activ 0, FAK blocker 0, Phagocytosis inh -2, CD11b adhes inh 83* and MRP reversal -6.
For CCOC(=O)c1[nH]c2ccc(Br)cc2c1NC(=O)CNC the results were CD11b adhes enh 104*, MRP-1 activ -2, FAK blocker 0, Phagocytosis inh -1, CD11b adhes inh -2 and MRP reversal -8.
